# Vif-A3F inh: blocks the Vif interaction with APOBEC3F. Potency, µM (top dose mostly 46.1 µM), inactives show top-dose activity, negative = active. HeLa A3F-eYFP + Vif (tagged APOBEC3F with the HIV-1 protein that degrades it), YFP fluorescence increase. hit rate 0.2% among 390,000; note: % of control where 0% means no effect; nearly all actives have a fitted effect of over 65% in size
#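 HeLa cells stably expressing A3F-eYFP plus Vif, plated and incubated overnight at 37 deg C, then exposed to compounds overnight at 37 deg C. Blocked degradation read as raised yellow fluorescence (Ex 488/Em 500-530).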
# Vif-APOBEC3G blk: inhibitors of Vif-APOBEC3G interaction; HeLa A3G-eYFP + Vif (tagged APOBEC3G with the HIV-1 protein that degrades it), YFP fluorescence, overnight; Potency, µM (titrated, usually from 46.1 µM), for inactives: top-dose activity, negative = active, actives largely listed as inhibitors; hit rate 0.076% among 410,000; AID 602310; note: % is set by controls: 0 for no effect and ±100 for the full control effect; nearly all actives have a fitted effect of over 60% in size
# Target sequence (Q9HC16 whole entry, looked up): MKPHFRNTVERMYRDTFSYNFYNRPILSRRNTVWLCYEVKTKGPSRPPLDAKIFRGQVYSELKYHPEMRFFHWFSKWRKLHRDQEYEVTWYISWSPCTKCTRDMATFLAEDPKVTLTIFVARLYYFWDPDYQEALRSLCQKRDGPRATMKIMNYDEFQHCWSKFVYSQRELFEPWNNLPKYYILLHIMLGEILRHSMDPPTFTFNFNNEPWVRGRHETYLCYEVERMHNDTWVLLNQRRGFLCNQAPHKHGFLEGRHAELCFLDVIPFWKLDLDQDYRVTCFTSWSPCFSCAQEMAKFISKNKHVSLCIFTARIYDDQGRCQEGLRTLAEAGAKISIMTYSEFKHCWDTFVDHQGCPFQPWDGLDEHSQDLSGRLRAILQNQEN
#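 HeLa cells stably expressing Vif and C-terminally eYFP-tagged A3G, seeded overnight at 37 deg C, then exposed to compound by pintool overnight at 37 deg C. Rise in yellow fluorescence (Ex 488/Em 500-530, Acumen) marks blocked Vif-driven A3G degradation.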
# Epigenetic derep: regulators of epigenetic silencing causing reporter derepression in mouse cells. murine LDR cells, GFP reporter derepression, 30 h. Potency, µM (highest dose often 53.9 µM), for the others: top-dose GFP activation, actives largely listed as activators. hit rate 0.2% among 280,000. AID 1865; note: % of control where 0% means no effect; nearly all actives have a fitted effect of over 60% in size
#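 Murine LDR cells bearing a silenced CMV-driven GFP reporter were exposed to compound for 30 h at 37 C. After PBS washes, GFP-positive cells (20-120 um objects) counted by laser-scanning microplate cytometry.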
# PINK1 expr mod: PINK1 expression modulation; PINK1 immunofluorescence, high-content cytometry, 24 h; Potency, µM (highest dose often 76.6 µM), for inactives: at the highest dose activation (PINK1 increase), hits mostly activators; hit rate 0.2% among 410,000; active = well fitted activation curve with a large enough effect; inconclusive = small, poorly fitted or top-dose-only effect; cell line not stated here; note: % of control where 0% means no effect; nearly all actives have a fitted effect of over 65% in size
#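 Cells are seeded, rested 12 hours, then given compound at five concentrations or DMSO for 24 hours. After fixation, blocking and antibody staining, PINK1 amount and mitochondrial localization are scored; CCCP serves as control.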
# Starred values were filed as active, the others as inactive; ? = inconclusive; . = no result shown; [ ] = dose if it differs, or a comment. Most compounds without a hit are left out; they make up all but 0.51% or so of the library. Unless noted, calls come from the whole dose curve; as a rule, active = well fitted curve in the direction sought with a large enough effect; inconclusive = small, poorly fitted or top-dose-only effect, or another doubt; inactive = no such curve, though single readings can be large; an effect the other way counts as inactive or inconclusive. Potency is the fitted concentration of half-maximal effect.
SMILES,Vif-A3F inh,Vif-APOBEC3G blk,Epigenetic derep,PINK1 expr mod
O=C(c1cc(-c2ccccc2)nc2ccccc12)N1N=C(C(F)F)CC1(O)C(F)F (stereo unspecified),-17.8%,0.6%,-0.7%,15.4%[38.3 µM]
CCN(CC)c1ccc(/C=C/C(=O)C2C(=O)C=C(C)OC2=O)cc1 (stereo unspecified),-314.0%,13.2%,11.2µM*,?
C=CCNC(=O)/C(C#N)=C/c1ccc(C)o1,-1.0%,1.9%,-0.4%,-0.6%
O=[N+]([O-])c1cc(C(F)(F)F)ccc1NCCNC(=S)Nc1ccc(Cl)cc1,-5.4%,-10.9%,-2.1%,12.6µM*
OC(c1ccc2c(c1)CN(Cc1c[nH]c3ccccc13)CCO2)c1ccccn1 (stereo unspecified),.,.,.,-0.1%
CCCN1CC=C2C(C#N)=C(N)C(C#N)(C#N)C(c3cccc(OC)c3OC)C2C1 (stereo unspecified),0.0%,-14.3%,0.9%,10µM*
Cc1ccc(-c2cc(C(=O)N3N=C(C(F)F)CC3(O)C(F)F)c3ccccc3n2)cc1C (stereo unspecified),-15.0%,?,11.8%,10µM*
O=C(O)c1ccc(/C=C2/SC(=S)N(Cc3ccccc3)C2=O)cc1,0.8%,-5.3%,.,5.9%
COc1ccc(NC(=O)CC2C(=O)N(C)C(=S)N2CCc2ccccc2F)cc1 (stereo unspecified),-4.5%,-2.1%,2.2%,15.8µM*
Cc1ccc(N2C(=O)CSCC2=O)cc1,0.6%,-2.2%,0.0%,0.7%
Cn1c(=O)c(NCCO)c2c3c(cccc31)C(=O)c1ccccc1-2,4.5%,7.0%,8.2%,0.3%
COc1cccc(OC)c1OCc1cc(C2C3CCCC=C3C(C#N)=C(N)C2(C#N)C#N)c(C)cc1C (stereo unspecified),-2.7%,-17.8%,-2.3%,3.7%
Cc1ccc(C(=O)Nc2cccc(-c3nc(CNC(=O)c4ccc5ccccc5n4)c(C)o3)c2)s1,.,.,.,0.0%
N#C/C(=C/c1ccc(N2CCOCC2)o1)C(=O)NC1CCCCC1,22.4µM*,11.2µM*,0.8%,2.7%
N#C/C(=C/c1ccc(N2CCOCC2)o1)c1nc2ccccc2[nH]1,?,?,15.8µM*,25.1µM*
CCCCCCCCn1c2c(c(=N)c3ccccc31)CCC2,4.1%,0.2%,-0.1%,12.6µM*
COc1cc2c3nnc(-c4ccc(F)cc4)c-3cn(Cc3ccccc3F)c2cc1OC,25.1µM*,?,6.31µM*,?
CCOC(=O)c1c(Nc2ccc(Cl)cc2)sc(/C=C2\C=Nc3ccccc32)c1O,7.08µM*,-17.8%,7.08µM*,10µM*
CCCCNc1c2c3c(cccc3n(C)c1=O)C(=O)c1ccccc1-2,?,1.3%,?,17.7%[38.3 µM]
Cc1cc(C)cc(Oc2nc3c(C)cccn3c(=O)c2/C=C(\C#N)c2nc3ccccc3[nH]2)c1,?,-5.8%,7.08µM*,?
Fc1ccc(NC(=S)Nc2ccc(F)c(Cl)c2)cc1Cl,-3.1%,2.1%,2.8%,39.8µM*
CCc1ccc(NC(=O)/C(C#N)=C/c2cc3ccc(C)cc3nc2N2CCOCC2)cc1,7.94µM*,-13.5%,?,?
Cc1ccc(N2C(=O)CS/C2=C(\C(Cl)=C(Cl)Cl)[N+](=O)[O-])cc1,25.1µM*,?,?,-5.3%[38.3 µM]
CCCCCCc1cc2cc(S(=O)(=O)c3ccc(F)c(Cl)c3)c(=O)oc2cc1O,8.5%,-12.8%,-1.1%,12.6µM*
O=c1oc2ccc(Cl)cc2cc1-c1nc(-c2cccs2)no1,-1.6%,3.9%,-2.8%,0.4%
SMILES,Vif-A3F inh,Vif-APOBEC3G blk,Epigenetic derep,PINK1 expr mod
Cc1cc(C)n(CC(O)COc2cccc(OCC(O)Cn3nc(C)cc3C)c2)n1 (stereo unspecified),12.2%,-3.0%,-0.5%,-1.9%
COCCN1CCN(C(=O)c2cnn(-c3nccc(-c4ccccc4F)n3)c2-c2ccco2)CC1,.,.,.,0.1%
Cc1ccccc1N=C/C=C1/C=C(c2ccccc2)OC(C)(C)O1,-3.1%,0.9%,22.4µM*,-5.7%[38.3 µM]
CN(C)c1ccc(/C=C/N2C=CCc3c2ccc2ccccc32)cc1,.,9.2%,.,.
CCCOc1ccc(/C=C2\SC(=S)N(CC3CCCO3)C2=O)cc1 (stereo unspecified),-9.9%,2.0%,0.9%,0.5%
COc1cc2c(=O)c(S(=O)(=O)c3ccc(F)cc3)cn(Cc3ccccc3C)c2cc1OC,-11.2%,-1.1%,-1.3%,3.6%
CN(C)c1ccc(/C=C/c2nc3ccccc3s2)cc1,?,?,?,44.7µM*
CCCN(CCC)S(=O)(=O)c1ccc(C(=O)OCCN2C(=O)c3cccc4c(N5CCOCC5)ccc(c34)C2=O)cc1,-16.8%,-6.9%,25.1µM*,5.3%
CCN(CC)c1ccc2cc(-c3nnc(-c4ccncc4)o3)c(=O)oc2c1,-417.7%,1.6%,0.562µM*,?
C=CC[C@H](c1ccc(F)cc1)N(CC(C)C)S(=O)(=O)C=C,.,-10.6%,.,.
CCCCN1C(=O)c2cccc3cc(O)cc(c23)C1=O,1.26µM*,-11.8%,.,4.1%
N#Cc1c(C(F)(F)F)cc(-c2ccco2)nc1SCc1ccccn1,25.1µM*,?,?,0.2%[38.3 µM]
C=C(/C=C/c1ccc(N(C)C)cc1)c1nc2ccccc2s1,.,11.2µM*,.,10µM*
Cc1ccc(NC(=S)Nc2ccc(OC(F)F)c(Cl)c2)cc1F,-4.3%,2.7%,1.1%,15.8µM*
CC(C)(C)n1ncc2c(=O)n(Cc3cccc(-c4cccs4)c3)cnc21,.,1.3%,.,.
COCCN1CCN(C(=O)c2cnn(-c3nccc(-c4ccccc4OC)n3)c2-c2ccco2)CC1,.,.,.,-0.3%
COc1cccc(-c2nc3cc(SC)ccc3cc2CN(C(=O)c2sccc2C)C2CC2)c1,.,.,.,0.6%
O=C(Cn1cncn1)N1CCOc2ccc(CN3CCN(c4ccccc4)CC3)cc2C1,.,.,.,-0.1%
O=C(NC1CC1)[C@@H]1C[C@H](Sc2nc3ccccc3[nH]2)CN1CC1CCCCC1,.,.,.,0.1%
Cn1c(N/N=C/c2cc3ccccc3nc2Cl)nc2ccccc21,22.4µM*,11.2µM*,?,35.5µM*
Cc1nc2sccn2c1CN1Cc2ccccc2OC(c2ccccc2F)C1 (stereo unspecified),.,.,.,-1.1%
Oc1[nH]c(N=C2N=c3ccccc3=N2)c2ccccc12,9.9%,-4.2%,12.6µM*,-1.4%
O=C(O)CCCNc1cc(N2CCC3(CC2)OCCO3)c2noc3c2c1C(=O)c1ccccc1-3,.,.,0.0%,.
Cc1ccccc1C1(CC(=O)N2CCCCC2c2cccnc2)CC(=O)N(C2CCCC2)C1=O (stereo unspecified),.,.,.,-0.2%
CCOc1ccc(-c2nonc2NC(=O)c2oc3ccc(F)cc3c2C)cc1,3.5%,-41.0%,0.0%,9.4%
CS(=O)(=O)N1CCN(c2ccc(NC(=O)c3ccc(-c4ccc(Cl)cc4)o3)cc2)CC1,-3.3%,-3.7%,-0.2%,14.1µM*
O=C1c2ccccc2C2=Nc3ccccc3SC(c3ccc(Cl)cc3)C12 (stereo unspecified),2.4%,-0.8%,0.0%,?
Cc1csc(CN(C)C(=O)c2sc3ncnc(NCC4CCCO4)c3c2C)n1 (stereo unspecified),.,.,.,-0.6%
CCCCCCc1cc2cc(C(=O)Nc3ccc(OC)cc3)c(=O)oc2cc1O,2.7%,-1.7%,-0.9%,39.8µM*

# Screening data deposited in PubChem by National Center for Advancing Translational Sciences (NCATS).
